This is a sample that favours compounds with a hit; in the whole collection about 11% have one here.
NPR1 antag: Natriuretic polypeptide receptor (hNpr1) antagonism - Primary qHTS; Atrial natriuretic peptide receptor 1 (Homo sapiens), P16066; HEK293 hNpr1 GloSensor cGMP, ANP-stimulated luminescence; Potency, µM (top dose mostly 46.3 µM), inactives show top-dose activity change, negative = inhibition, usual class: inhibitors; hit rate 1.6% among 76,000; calls by dose curve; also: nearly all actives have a fitted effect of over 60% in size
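Compound pre-incubated 30 min at room temperature on GloSensor-loaded HEK293 cells stably carrying hNpr1 and the pGS-40F cGMP biosensor. Stimulation uses hNppA at 0.1 nM final; luminescence is taken at baseline and 20 min post-agonist.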
Luciferase inh: Firefly luciferase inhibition profiling of diverse chemical library using quantitative high-throughput screening; Luciferin 4-monooxygenase (Photinus pyralis), P08659; purified P. pyralis luciferase, luminescence, biochemical; Potency, µM (titrated, usually from 115 µM), usual class: inhibitors; hit rate 2.5% among 76,000; AID 1347043, 2019; also: nearly all actives have a fitted effect of over 65% in size
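Inhibitors were tested against purified firefly luciferase in a biochemical, low-substrate format (both substrates at 10uM) and luminescence measured with a CCD imager.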
3T3 cytotox: Cytotoxic Profiling in NIH 3T3 Cell Line of Diverse Libraries Using Quantitative High-Throughput Screening. NIH 3T3 viability, CellTiter-Glo ATP luminescence, 48-72 h. Potency, µM (doses to about 96.7 µM), without a hit: top-dose activity change, negative = cytotoxicity, most hits filed as inhibitors. hit rate 4.3% among 94,000. AID 1345082, 2018; also: nearly all actives have a fitted effect of over 55% in size
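Luminescent ATP readout (CellTiter-Glo, 10 min RT) after 48 or 72 hr compound exposure of NIH 3T3 cells seeded at 400 cells/well in 1536-well format; quantitative HTS.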
HEK cytotox: Cytotoxic Profiling in HEK 293 Cell Line of Diverse Libraries Using Quantitative High-Throughput Screening; AID 1345083, 2018; HEK 293 viability, ATP luminescence (CellTiter-Glo), 48-72 h; hit rate 6.6% among 94,000; Potency, µM (highest dose often 115 µM), without a hit: at the highest dose activity change, negative = cytotoxicity, most hits filed as inhibitors; also: nearly all actives have a fitted effect of over 60% in size
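CellTiter-Glo luminescence (cellular ATP) was read after 48 or 72 hr of compound exposure at 37 degree Celsius. Cells were HEK 293 plated at 250 cells/well.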
The depositor's hits bear a star; i = inactive; ? = inconclusive; . = no result shown; [ ] = another dose, or the depositor's remark. Unless noted, calls follow the shape of the dose curve; as a rule, active = well fitted curve in the direction sought with a large enough effect; inconclusive = small, poorly fitted or top-dose-only effect, or another doubt; inactive = no such curve, though single readings can be large; an effect the other way counts as inactive or inconclusive. % is scaled to controls: 0 for no effect and ±100 for the full control effect; potency is read from the fitted curve at half-maximal effect.

SMILES	NPR1 antag	Luciferase inh	3T3 cytotox	HEK cytotox
c1ccc(Nc2cc3c(cn2)CN(CC2CC2)CCN3)cc1	4%[70.6 µM]	35µM*	?	35µM*
COc1ccc(-c2cc([C@H]3CN4CC[C@H]3C[C@@H]4CNS(=O)(=O)c3ccc(Cl)cc3)n(C)n2)cc1OC	-5%	i	?	28µM*
CN(Cc1ccccc1)C[C@H]1CN2CC[C@H]1C[C@@H]2CNC(=O)Nc1ccccc1	5%[70.6 µM]	i	100µM*	100µM*
Cc1ccc(OCC(=O)N2CCCCCC2CN2CCC(C)CC2)cc1 (centres undefined)	.	.	-23%	?
COc1cc2c(cc1OCc1ccccc1)NC(=O)C21CCN(c2nc(C)cnc2C)CC1	-23%	i	?	35µM*
CCC(CC)c1cc([C@H]2CN3CC[C@H]2C[C@@H]3COC(=O)Nc2ccccc2)nc(-c2ccncc2)n1	-2%	i	-18%	-14%
COc1cc2c(cc1OCc1ccncc1)NC(=O)C21CCN(c2ccccn2)CC1	-27%[70.6 µM]	i	?	?
CC(C)(C)CN1CCC2(COc3ccncc3S(=O)(=O)N2)C1 (centres undefined)	.	.	i	i
Cc1nc(-c2ccc(N(C)C)cc2)cc([C@H]2CN3CC[C@H]2C[C@@H]3CNC(=O)C(C)(C)C)n1	1%[70.6 µM]	i	89µM*	56µM*
CC[C@H]1CN2CC[C@H]1C[C@@H]2CNC(=O)Nc1ccccc1	3%[70.6 µM]	i	1%[230 µM]	i
C=C[C@H]1CN2CC[C@H]1C[C@@H]2CNS(=O)(=O)c1ccc2ccccc2c1	1%[70.6 µM]	i	?	112µM*
c1cc2nc(C3CCNCC3)[nH]c2cn1	0%[70.6 µM]	i	3%[174 µM]	4%[230 µM]
COc1cc2c(cc1OCc1ccc(Cl)cc1)N(Cc1ccccc1)CC21CCN(C(C)=O)CC1	-21%	i	?	?
CC(=O)N1CCC(C(=O)N2CCC3(CC2)c2nccn2-c2ccccc2CN3C)CC1	4%	i	?	2%
COCc1cn(C[C@H]2C[C@@H]3CCN2C[C@@H]3C(=O)N2CCOCC2)nn1	3%[70.6 µM]	i	i	3%[172 µM]
CN1CCNc2cc(NCc3ccccc3)ncc2C1	-2%[70.6 µM]	25µM*	89µM*	?
COc1cc2c(cc1OCC1CCCC1)N([S+](=O)([O-])c1cccc(C(F)(F)F)c1)CC21CCN(CC(=O)O)CC1	2%	i	40µM*	45µM*
Cn1nc(-c2ccccc2)cc1[C@H]1CN2CC[C@H]1C[C@@H]2CNC(=O)c1cccs1	3%[70.6 µM]	i	?	?
O=C(Cc1ccccc1)N1Cc2ccccc2CC2(CCCN2Cc2ccncc2)C1 (centres undefined)	.	.	-18%	?
COCC(=O)NC[C@H]1C[C@@H]2CCN1C[C@@H]2c1cc(-c2ccccc2)nc(C)n1	3%[70.6 µM]	i	?	-28%[172 µM]
CCC(CC)c1cc([C@H]2CN3CC[C@H]2C[C@@H]3CNC2CCN(C(C)=O)CC2)nc(-c2ccncc2)n1	-8%	i	?	79µM*
O=C(c1cnccn1)N1C[C@@H]2C[C@H](C1)c1c(-c3ccccc3)ccc(=O)n1C2	6%[70.6 µM]	i	-2%[174 µM]	4%[172 µM]
C=C[C@H]1CN2CC[C@H]1C[C@@H]2CNC(=O)CSCC(=O)O	1%[70.6 µM]	i	?	-20%[172 µM]
COc1ccc(-c2cc([C@H]3CN4CC[C@H]3C[C@@H]4CNC(=O)NCc3ccccc3)n(C)n2)cc1	-3%	i	?	?
COc1ccccc1-c1cc([C@H]2CN3CC[C@H]2C[C@@H]3COC(=O)Nc2ccc(C(C)C)cc2)nc(C)n1	-26%	18µM*	?	5µM*
SMILES	NPR1 antag	Luciferase inh	3T3 cytotox	HEK cytotox
COc1cc2c(cc1OCc1ccncc1)NC(=O)C21CCN(C(=O)c2cccnc2)CC1	1%	i	35µM*	4%
COc1cc2c(cc1OCc1ccccc1)NC(=O)C21CCN(c2cnccn2)CC1	-27%[70.6 µM]	i	79µM*	63µM*
COc1cc2c(cc1OCC1CCCC1)N([S+](=O)([O-])c1ccc(Oc3ccccc3)cc1)CC21CCN(CC(=O)O)CC1	0%	i	?	?
Cc1nc(-c2ccc(N(C)C)cc2)cc([C@H]2CN3CC[C@H]2C[C@@H]3CNC(=O)N2CCOCC2)n1	0%	i	?	?
CCc1nnc2ccc(N3CCN(CC)CC3)nn12	2%	i	-21%	-5%
Cc1nc(-c2ccc(C(F)(F)F)cc2)cc([C@H]2CN3CC[C@H]2C[C@@H]3CNC(=O)C2CC2)n1	3%	i	?	?
CCC(CC)c1cc([C@H]2CN3CC[C@H]2C[C@@H]3CNC(=O)Nc2cccc(C#N)c2)nc(-c2ccncc2)n1	-16%	i	79µM*	?
CN(Cc1ccccc1)C[C@H]1CN2CC[C@H]1C[C@@H]2CNC(=O)c1ccccc1	1%[70.6 µM]	i	?	?
CCC(CC)c1cc([C@H]2CN3CC[C@H]2C[C@@H]3CNC(=O)Cc2cccs2)nc(-c2ccncc2)n1	?	i	28µM*	40µM*
COc1cc2c(cc1OCc1ccccc1)NC(=O)C21CCN(CC2CC2)CC1	-1%[70.6 µM]	?	32µM*	40µM*
CCC(CC)c1cc([C@H]2CN3CC[C@H]2C[C@@H]3CNC(=O)c2ccco2)nc(-c2ccncc2)n1	-2%	i	-10%	-4%
CCC(CC)c1cc([C@H]2CN3CC[C@H]2C[C@@H]3CNC(=O)c2ccc(C)cc2)nc(-c2ccncc2)n1	-12%	i	?	45µM*
Cc1nc(-c2ccc(N(C)C)cc2)cc([C@H]2CN3CC[C@H]2C[C@@H]3CNC(=O)C2CC2)n1	-2%[70.6 µM]	i	100µM*	71µM*
COc1cc2c(cc1OCc1ccncc1)NC(=O)C21CCN(Cc2ccccc2O)CC1	-23%	i	?	45µM*
COc1ccc(CNC[C@H]2C[C@@H]3CCN2C[C@@H]3c2cc(-c3ccc4ccccc4c3)nn2C)cc1	0%	i	25µM*	?
Cc1cccc([C@H]2C[C@@H](O)[C@@H](O)[C@@H]2NCC2CCCC2)c1	-28%[70.6 µM]	i	89µM*	50µM*
